Consider 7 molecules from PubChem BioAssay (Tox21).

The nature of test [1]: Nuclear factor erythroid 2-related factor 2/antioxidant responsive element (Nrf2/ARE) small molecule agonists: qHTS cell viability counter screen in human keratinocytes (AID 1919968; active = well fitted curve in the direction sought with a large enough effect in the repeat runs; an effect the other way counts as inactive or inconclusive; note: nearly all actives have a fitted effect of over 55% in size; note: potency is the fitted concentration of half-maximal effect). The essentials: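 Parallel cytotoxicity read: KeratinoSens HaCaT cells, compound treatment 23 h, viability by CellTiter-Fluor fluorescence 1 h post-reagent.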
(qHTS replaces the single test concentration by a dilution series.)

Test [2] can be described thus: Nuclear factor erythroid 2-related factor 2/antioxidant responsive element (Nrf2/ARE) small molecule agonists: luciferase reporter gene qHTS assay in human keratinocytes (AID 1919969; note: nearly all actives have a fitted effect of over 35% in size; note: potency is the fitted concentration of half-maximal effect). (A reporter such as luciferase makes a cellular process visible.)
The target in test [3] is Gonadotropin-releasing hormone receptor (Homo sapiens) (UniProt P30968). In words: Human gonadotropin-releasing hormone receptor (GnRHR) small molecule agonists, calcium flux assay in GnRHR-HEK293 cells (AID 1920063). Note: nearly all actives have a fitted effect of over 35% in size. The essentials:
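Calcium flux, agonist mode, human GnRHR stably integrated in HEK293; dye 1 h at 37 C before compound; Ex/Em=480/540 kinetic read, 3 min; 15 concentrations, triplicate.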
Background: A change in cytosolic calcium serves as a functional read-out for many receptors and channels.

The target of test [4] is KiSS-1 receptor (Homo sapiens) (UniProt Q969F8). Nature of the test: Human kisspeptin (KISS1R) small molecule agonists, calcium flux assay in KISS1R-HEK293 cells (AID 1920064; active = well fitted curve in the direction sought with a large enough effect in the repeat runs; an effect the other way counts as inactive or inconclusive). The essentials:
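Triplicate 15-concentration series were applied to dye-loaded human KISS1R HEK293 cells, and agonist-evoked calcium fluorescence was captured for 3 min.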

A short description of test [5]: G protein-coupled receptor (GPCR) small molecule agonists, calcium flux assay: HEK293 wild type cell line counter screen (AID 1920065). The essentials:
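Non-specific calcium responders were flagged by adding DMSO-dissolved compounds to dye-loaded cells and reading 480/540 nm fluorescence each second for 3 min; ATP served as positive control.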

Test [6] is described as follows: p53 small molecule agonists, cell-based qHTS assay with human liver microsomes (AID 1963577).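 Note: p53 response element beta-lactamase reporter cells with liver microsomes plus NADPH.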 The essentials:
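HLM-supplemented p53RE-bla reporter assay: 16 h compound exposure at 37 C, microsomes and NADPH each 0.5 mg/mL final, read by fluorescence intensity.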

Test [7] can be described thus: p53 small molecule agonists, cell-based qHTS assay with rat liver microsomes (AID 1963578). The essentials:
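Quantitative HTS of the Tox21 10K library: p53RE-bla cells, rat liver microsomes plus NADPH at 0.5 mg/mL final each, 16 h at 37 C, beta-lactamase fluorescence detection.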

A short description of test [8]: p53 small molecule agonists, cell-based qHTS assay with human liver microsomes: qHTS cell viability counter screen (AID 1963579). Note: nearly all actives have a fitted effect of over 45% in size. Note: potency is the fitted concentration of half-maximal effect. The essentials:
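Viability of p53RE-bla cells is measured as CellTiter-Glo luminescence following a 16 h, 37 C incubation with compound, liver microsomes from human donors and NADPH.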

Test [9] is described as follows: p53 small molecule agonists, cell-based qHTS assay with rat liver microsomes: qHTS cell viability counter screen (AID 1963580). Note: nearly all actives have a fitted effect of over 45% in size. Note: potency is the fitted concentration of half-maximal effect. The essentials: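 Cytotoxicity counter screen: intracellular ATP read by CellTiter-Glo luminescence in the p53 reporter wells. HCT-116 p53RE-bla cells were treated for 16 h at 37 C alongside rat liver microsomes and NADPH, each 0.5 mg/mL final.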

Test [10] is described as follows: p53 small molecule agonists, cell-based qHTS assay: qHTS cell viability counter screen (AID 1963581). Note: nearly all actives have a fitted effect of over 45% in size. Note: potency is the fitted concentration of half-maximal effect. The essentials: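 Multiplexed with the reporter read, a CellTiter-Glo step (30 min, room temperature) gauges ATP-based viability of HCT-116 p53RE-bla cells after 16 h compound incubation at 37 C.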
Test [11] deals with 5-hydroxytryptamine receptor 2A (Homo sapiens) (UniProt P28223). Nature of the test: 5-hydroxytryptamine receptor 2A (HTR2A) small molecule antagonists, cell-based qHTS assay (AID 1963586). Note: nearly all actives have a fitted effect of over 45% in size. The essentials: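 CHO cells stably expressing human HTR2A were plated for 18 h at 37 C, then loaded with calcium dye for 1 h. Compounds were preincubated 5 min at room temperature before DOI (4 nM solution) was added. Kinetic fluorescence was read for 3 min.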

For test [12] the target is unchanged. In words: 5-hydroxytryptamine receptor 2A (HTR2A) small molecule agonists, cell-based qHTS assay (AID 1963587). Note: nearly all actives have a fitted effect of over 30% in size. The essentials: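 Kinetic calcium-flux fluorescence (2 min, 1 sec intervals) after compound addition in agonist mode. HTR2A-CHO cells were cultured 18 h, then dye-loaded 1 h at 37 C.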
Test [13] has as its target Muscarinic acetylcholine receptor M1 (Homo sapiens) (UniProt P11229). In words: Cholinergic receptor muscarinic 1 (CHRM1) small molecule antagonists, cell-based qHTS assay (AID 1963588). Note: nearly all actives have a fitted effect of over 40% in size. The essentials: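 Compounds were tested at 15 concentrations in three independent runs. Dye-loaded CHRM1-CHO cells were exposed 5 min at room temperature before stimulation by acetylcholine added at 50nM. Intracellular calcium was read kinetically on FDSS for 3 min.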

Test [14] deals with Beta-2 adrenergic receptor (Homo sapiens) (UniProt P07550). In words: Adrenergic beta2 receptor (ADRB2) small molecule antagonists, cell-based qHTS assay (AID 1963592). Note: series mostly up to about 92 µM; nearly all actives have a fitted effect of over 50% in size. The essentials: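 Assay format: CHO-ADRB2 cells, 18-20hr seeding at 37C/5% CO2, then compound plus 1nM isoproterenol agonist mix for 0.5hr RT. Homogeneous time-resolved fluorescence cAMP detection after 1hr, expressed as 665/615 nm ratio.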

Test [15] deals with D(2) dopamine receptor (Homo sapiens) (UniProt P14416). Nature of the test: Dopamine D2 receptor (DRD2) small molecule agonists, cell-based qHTS assay (AID 1963594). Note: nearly all actives have a fitted effect of over 35% in size. The essentials:
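cAMP accumulation in DRD2-HEK293 cells measured by HTRF after 1 h detection; compounds added 10 min before NKH477 (200nM […]) forskolin-analogue stimulation, 30 min at room temperature, with Ro20-1724 present at 0.1 mM final.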

Test [16] shares this target. In words: Dopamine D2 receptor (DRD2) small molecule antagonists, cell-based qHTS assay (AID 1963595; active = well fitted inhibition curve with a large enough effect in the signal ratio in the repeat runs, with a control signal flat; the % refers to the signal ratio; note: potency is the fitted concentration of half-maximal effect). The essentials: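 HEK293 cells stably expressing DRD2 were preincubated with 0.1 mM Ro20-1724, then with compound for 10 min at room temperature. Cells were stimulated with 200 nM NKH477 plus 12 nM quinpirole for 30 min, and cAMP was read by HTRF.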
A short description of test [17]: p53 small molecule agonists, cell-based qHTS assay (AID 1963582; active = well fitted activation curve with a large enough effect in the signal ratio in the repeat runs, not every such curve was filed as active; the % refers to the signal ratio). The essentials:
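Beta-lactamase reporter cells (p53RE-bla) treated with compounds for 16 h at 37 C; FRET substrate, 2 h, room temperature; fluorescence intensity.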

Test [18] deals with Muscarinic acetylcholine receptor M1 (Homo sapiens) (UniProt P11229). Nature of the test: Cholinergic receptor muscarinic 1 (CHRM1) small molecule agonists, cell-based qHTS assay (AID 1963589). Note: nearly all actives have a fitted effect of over 35% in size. The essentials:
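qHTS, 15-point titration, 3 independent runs: compounds pin-transferred onto dye-loaded CHRM1-CHO cells (human M1), calcium fluorescence followed every second to detect agonism.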

Test [19] can be described thus: cAMP Responsive Elements (CRE) small molecule agonists, cell-based qHTS assay (AID 1963590). The essentials:
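Quantitative HTS for CRE agonists: HEK 293T CRE-bla cells, overnight plating, 3 h compound incubation at 37 C/5% CO2, then 2 h room-temperature LiveBLAzer B/G FRET substrate loading.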

The nature of test [20]: cAMP Responsive Elements (CRE) small molecule antagonists, cell-based qHTS assay (AID 1963591; active = well fitted inhibition curve with a large enough effect in the signal ratio in the repeat runs, not every such curve was filed as active; the % refers to the signal ratio). The essentials: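 Fluorescence intensity from cleaved LiveBLAzer B/G substrate (2 h, room temperature) quantified CRE-bla activity in HEK 293T cells exposed 3 h to compound with 0.25 uM final NKH477.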

“And” between values parts separate entries of the source, which are not always exact repeats. Identical values can stand only once. Results filed as inconclusive are left out. Some compounds were tested as several samples or in several runs, with calls that do not always agree. The source made the active and inactive calls. Unless noted, calls come from the whole dose curve.

5-hydroxytryptamine receptor 2A (Homo sapiens), sequence (P28223 whole entry, looked up): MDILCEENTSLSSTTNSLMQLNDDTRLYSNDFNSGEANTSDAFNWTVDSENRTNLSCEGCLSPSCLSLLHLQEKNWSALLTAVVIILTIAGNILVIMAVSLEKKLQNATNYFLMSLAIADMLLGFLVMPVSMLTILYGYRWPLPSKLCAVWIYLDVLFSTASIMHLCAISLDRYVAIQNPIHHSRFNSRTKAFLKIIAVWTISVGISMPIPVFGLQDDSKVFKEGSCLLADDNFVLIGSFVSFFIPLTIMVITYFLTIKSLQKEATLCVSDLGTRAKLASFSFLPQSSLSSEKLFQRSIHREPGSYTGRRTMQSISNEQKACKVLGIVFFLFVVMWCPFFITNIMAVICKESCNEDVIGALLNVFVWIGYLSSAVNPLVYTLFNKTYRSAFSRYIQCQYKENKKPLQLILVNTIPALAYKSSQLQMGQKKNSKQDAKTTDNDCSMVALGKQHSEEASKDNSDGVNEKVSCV
D(2) dopamine receptor (Homo sapiens), sequence (P14416 whole entry, looked up): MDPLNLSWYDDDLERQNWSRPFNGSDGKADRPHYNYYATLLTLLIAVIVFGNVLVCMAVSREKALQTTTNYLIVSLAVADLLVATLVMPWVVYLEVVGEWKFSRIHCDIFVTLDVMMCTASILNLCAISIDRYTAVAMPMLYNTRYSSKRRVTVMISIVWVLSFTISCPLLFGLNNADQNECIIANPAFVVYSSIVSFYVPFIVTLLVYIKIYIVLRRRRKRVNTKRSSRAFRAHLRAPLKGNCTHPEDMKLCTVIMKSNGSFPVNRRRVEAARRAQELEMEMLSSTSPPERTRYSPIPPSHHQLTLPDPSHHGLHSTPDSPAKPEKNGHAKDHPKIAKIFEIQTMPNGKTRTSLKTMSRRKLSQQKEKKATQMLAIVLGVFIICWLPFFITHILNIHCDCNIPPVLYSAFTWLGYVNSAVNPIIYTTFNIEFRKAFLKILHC
Gonadotropin-releasing hormone receptor (Homo sapiens), sequence (P30968 whole entry, looked up): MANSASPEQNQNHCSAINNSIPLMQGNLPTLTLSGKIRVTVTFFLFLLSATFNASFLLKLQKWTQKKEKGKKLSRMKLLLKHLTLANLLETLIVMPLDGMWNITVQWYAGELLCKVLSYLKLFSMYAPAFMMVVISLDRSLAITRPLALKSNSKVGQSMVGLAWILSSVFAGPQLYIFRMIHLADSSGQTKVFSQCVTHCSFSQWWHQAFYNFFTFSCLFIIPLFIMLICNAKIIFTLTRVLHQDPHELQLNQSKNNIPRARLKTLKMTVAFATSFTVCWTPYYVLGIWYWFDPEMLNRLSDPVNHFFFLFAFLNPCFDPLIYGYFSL
KiSS-1 receptor (Homo sapiens), sequence (Q969F8 whole entry, looked up): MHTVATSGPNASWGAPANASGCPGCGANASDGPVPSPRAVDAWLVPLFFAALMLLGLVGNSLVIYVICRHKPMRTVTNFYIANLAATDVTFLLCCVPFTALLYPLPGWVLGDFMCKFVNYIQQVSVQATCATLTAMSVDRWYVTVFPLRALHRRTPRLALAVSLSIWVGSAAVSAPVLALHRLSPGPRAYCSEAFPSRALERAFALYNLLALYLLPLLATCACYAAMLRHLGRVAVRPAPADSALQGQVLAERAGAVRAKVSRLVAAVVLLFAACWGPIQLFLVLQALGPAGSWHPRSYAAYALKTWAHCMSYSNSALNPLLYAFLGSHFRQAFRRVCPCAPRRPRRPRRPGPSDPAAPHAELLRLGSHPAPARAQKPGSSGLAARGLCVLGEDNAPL
Beta-2 adrenergic receptor (Homo sapiens), sequence (P07550 whole entry, looked up): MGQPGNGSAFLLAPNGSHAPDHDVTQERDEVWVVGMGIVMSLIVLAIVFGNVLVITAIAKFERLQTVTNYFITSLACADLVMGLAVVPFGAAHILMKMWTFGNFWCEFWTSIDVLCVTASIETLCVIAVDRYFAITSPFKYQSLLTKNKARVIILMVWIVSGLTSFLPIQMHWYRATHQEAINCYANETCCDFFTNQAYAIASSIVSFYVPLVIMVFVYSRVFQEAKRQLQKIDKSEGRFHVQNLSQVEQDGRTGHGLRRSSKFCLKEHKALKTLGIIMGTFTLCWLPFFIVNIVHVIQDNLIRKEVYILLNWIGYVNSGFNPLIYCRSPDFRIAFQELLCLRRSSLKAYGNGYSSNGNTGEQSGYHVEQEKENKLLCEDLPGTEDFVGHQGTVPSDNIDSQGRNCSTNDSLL
Muscarinic acetylcholine receptor M1 (Homo sapiens), sequence (P11229 whole entry, looked up): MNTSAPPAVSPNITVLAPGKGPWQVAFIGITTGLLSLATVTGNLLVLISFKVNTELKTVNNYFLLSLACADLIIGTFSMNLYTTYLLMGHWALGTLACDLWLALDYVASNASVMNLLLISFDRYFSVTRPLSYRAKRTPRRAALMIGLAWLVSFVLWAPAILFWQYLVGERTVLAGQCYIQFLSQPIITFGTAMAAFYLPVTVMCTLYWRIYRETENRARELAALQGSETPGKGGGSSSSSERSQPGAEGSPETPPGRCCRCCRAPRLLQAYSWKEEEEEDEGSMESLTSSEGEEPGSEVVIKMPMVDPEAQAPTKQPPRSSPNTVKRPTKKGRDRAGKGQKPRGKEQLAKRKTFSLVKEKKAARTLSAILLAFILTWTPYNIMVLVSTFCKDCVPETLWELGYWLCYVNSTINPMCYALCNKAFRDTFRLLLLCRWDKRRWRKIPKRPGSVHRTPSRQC

For `N#Cc1c(Cl)c(Cl)c(Cl)c(C#N)c1Cl`, the Potency in test [1] is 2.68 µM (active) and 2.73 µM (active); in test [2] it was 950 nM (active) and 969 nM (active); in [8], 25.2 µM (active) and 18.2 µM (active); in [10], 18.2 µM (active); in test [16] it was 15.1 µM (active) and 4.86 µM (active). The Potency result in test [3], in [4], in test [5], in test [6], in test [7] and in test [9] was “inactive” in each case. The Potency result in test [11], in test [12], in test [13], in test [14] and in test [15] was “inactive” throughout.
As for `Clc1cnc(Oc2ccc(Oc3ncc(Cl)cc3Cl)cc2)c(Cl)c1`, the Potency entry in [1], in test [2], in test [3], in test [4], in [5] and in test [6] was “inactive” each time. The Potency result in test [7], in test [8], in test [9], in test [17], in test [11] and in test [12] was “inactive” each time. Also, the Potency entry in test [13], in [18], in test [19], in test [20], in test [14] and in test [15] was “inactive” each time.
For `Cc1cc(Cl)ccc1N=CN(C)C`, the Potency entry in test [1], in [2], in [3], in test [4], in test [5] and in test [6] was “inactive” in each case. Besides, the Potency result in test [7], in test [8], in test [9], in test [10], in [11] and in test [12] was “inactive” each time. The Potency entry in test [13], in test [18], in test [19], in test [20], in test [14] and in [15] was “inactive” each time. Also, in test [16], the Potency result was “inactive”.
Take `CCCCCCCCCCCCCC[P+](CCCCCC)(CCCCCC)CCCCCC`: the Potency in test [1] is 7.73 µM (active) and 19.5 µM (active) and inactive; in test [8] it was 14.5 µM (active) and 20.6 µM (active) and inactive; in test [9], 16.3 µM (active) and 20.6 µM (active) and inactive; in test [10], 7.29 µM (active) and 18.4 µM (active). Also, the Potency entry in [2], in test [3], in test [4], in test [5], in test [6] and in test [7] was “inactive” each time. The Potency result in [11], in test [12], in [13], in [18], in [14] and in test [15] was “inactive” in each case.
With `CCC(CC)Nc1c([N+](=O)[O-])cc(C)c(C)c1[N+](=O)[O-]`, the Potency result in test [1], in [3], in [4], in [5], in [6] and in [7] was “inactive” in each case. In addition, the Potency result in [8], in test [9], in [10], in test [11], in test [12] and in test [13] was “inactive” throughout. In addition, the Potency result in test [18], in test [19], in test [14], in [15] and in [16] was “inactive” throughout. Moreover, in [2], the Potency was 17.5 µM (active) and 48.5 µM (active).
`CCOc1cc(C=O)ccc1O`: the Potency entry in test [1], in [2], in test [3], in [4], in test [5] and in [6] was “inactive” throughout. For the same molecule, the Potency entry in test [7], in [8], in test [9], in test [10], in test [11] and in test [12] was “inactive” each time. In addition, the Potency entry in test [13], in test [18], in test [19], in [20], in test [14] and in [15] was “inactive” in each case. In addition, the Potency result in test [16] was “inactive”.
With `O=C(O)c1nn(Cc2ccc(Cl)cc2Cl)c2ccccc12`, the Potency entry in test [1], in test [2], in test [3], in test [4], in test [5] and in test [6] was “inactive” in each case. In addition, the Potency result in test [7], in test [8], in [9], in test [10], in test [11] and in test [12] was “inactive” each time. Moreover, the Potency entry in test [13], in test [18], in test [14], in [15] and in test [16] was “inactive” each time.
